D2 PAM-1 – D2 dopamine receptor (human) potentiation | P14416 | HEK293 T-REx D2, calcium flux, EC20 dopamine potentiation | potentiation, % at 10 µM | 0.34% of 340,000 active;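 active = potentiation over 3 SD above the plate norm, cut at about 30% in these data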; also: 0% is about no effect
Target sequence (P14416 whole entry, looked up): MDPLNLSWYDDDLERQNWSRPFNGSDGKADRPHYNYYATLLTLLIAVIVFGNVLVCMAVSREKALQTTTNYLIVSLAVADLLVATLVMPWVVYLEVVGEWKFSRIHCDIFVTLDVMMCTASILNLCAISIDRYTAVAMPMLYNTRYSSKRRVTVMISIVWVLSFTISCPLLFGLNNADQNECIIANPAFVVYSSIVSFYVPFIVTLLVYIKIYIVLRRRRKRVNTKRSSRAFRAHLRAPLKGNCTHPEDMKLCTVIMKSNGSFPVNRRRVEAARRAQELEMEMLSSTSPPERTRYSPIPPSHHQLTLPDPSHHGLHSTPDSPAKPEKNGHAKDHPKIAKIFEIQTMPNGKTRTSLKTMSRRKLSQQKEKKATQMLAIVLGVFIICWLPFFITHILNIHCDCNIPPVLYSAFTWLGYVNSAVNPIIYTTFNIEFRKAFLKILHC
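Cells plated with tetracycline inducer and held overnight at 30 C; calcium dye loaded 30–90 min at room temperature; baseline taken, compound added and read 180 s; EC20 dopamine then added and read 180 s.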
D2 PAM-2 – positive allosteric modulators of human D2 dopamine receptor | potentiation, % (test concentration not listed) | DiscoveRx D2 beta-arrestin cells, luminescence, 90 min; 100% = 57 uM dopamine signal | 0.23% of 360,000 active; in the data active = potentiation above about 50%; inconclusive = mostly about 30% to 49%
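D2 cells co-treated with compound plus 50 nM dopamine (EC20) for 90 min at 37 deg C to detect potentiation. Beta-arrestin recruitment was read as enzyme-fragment luminescence after 1 h at ambient temperature. Full response was set by 57 uM dopamine.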
D2 ag-1 – activates the human D2 dopamine receptor | P14416 | DiscoveRx PathHunter D2 beta-arrestin, luminescence, 90 min; 100% = 57 uM dopamine signal | activation, % (concentration not given with the values) | 0.084% of 360,000 active; in the data active = activation above about 40%; inconclusive = between about 15% and that limit
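DiscoveRx PathHunter D2 beta-arrestin cells (2,100/well) attached overnight, then compound-stimulated 90 min at 37 C in HBSS/10 mM HEPES/0.1% Tween-20 buffer; beta-galactosidase complementation read by luminescence after 1 h at ambient temperature. Dopamine 57 uM final (EC100) as control.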
D2 ag-2 – agonists of human D2 dopamine receptor | P14416 | 0.53% of 340,000 active | AID 485358 | HEK293 T-REx D2 cells, calcium flux agonist mode | activation, % at 2 µM;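 active = activation over 3 SD above normal in the single-dose calcium agonist read, cut at about 30% in these data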; also: 0% is about no effect
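In this primary screen, compounds producing a positive calcium signal within 180 s of addition to tetracycline-induced, force-coupled HEK293 Trex D2 cells are flagged; cells are dye-loaded with a no-wash calcium kit beforehand.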
D2 antag – D2 dopamine receptor (human) antagonism | HEK293 TREx D2 cells, calcium flux, dopamine EC80 | inhibition, % at 10 µM | 2% of 340,000 active | AID 485344; in the data active = inhibition above about 30%; inactive = below that, where a call was filed; also: 0% is about no effect
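Inhibition of EC80 dopamine-driven calcium flux, recorded kinetically, defines activity here; cells are a tetracycline-induced HEK293 T-REx line expressing force-coupled D2.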
The depositor's hits bear a star. Shown are actives, neighbours in structure and some others; about 2.4% of the full set was active somewhere.

How did CCOc1ccc(OCCSc2ccc(S(=O)(=O)N3CCN(C)CC3)cn2)cc1 do in these assays?
D2 PAM-1: -1.1; D2 PAM-2: 0.9; D2 ag-1: -1.7; D2 ag-2: 0.5; D2 antag: 30.3*

Results for Cc1ccc(NC(=O)CN2C(=O)c3ccccc3S2(=O)=O)cc1C ?
D2 PAM-1: -2.8; D2 PAM-2: -4.6; D2 ag-1: -3.0; D2 ag-2: -0.4; D2 antag: -2.5

What do the screens show for `O=C(c1ccc2c(c1)OCO2)N1CCC2(CC1)Oc1ccc(Cl)cc1C(=O)C21CC(c2ccccc2)=NO1` (stereo unspecified)?
D2 PAM-1: 7.4; D2 PAM-2: -10.8; D2 ag-1: -2.1; D2 ag-2: 1.3; D2 antag: 42.1*

How did CN(C)/C=N/c1cc(=O)[nH]c(=O)n1CC1CC1 do in these assays?
D2 PAM-1: -1.0; D2 PAM-2: -7.3; D2 ag-1: -1.2; D2 ag-2: 0.5; D2 antag: -8.6

Results for CCCCNC(=O)c1sc(=S)n2c1[nH]c(=O)c1ccccc12 ?
D2 PAM-1: -0.9; D2 PAM-2: -19.4; D2 ag-1: -7.1; D2 ag-2: 7.9; D2 antag: 32.7*

What do the screens show for `Cc1cccc(Cn2c(CN3CCC(C(=O)NCCc4ccccc4)CC3)cc3ccccc32)c1`?
D2 PAM-1: 12.5

How did COC(=O)CN1C(=O)COc2ccc(Cl)cc21 do in these assays?
D2 PAM-1: 7.5; D2 PAM-2: -3.6; D2 ag-1: -3.2; D2 ag-2: 0.0; D2 antag: -9.2

How did OC1CCCCC1Sc1nc2ccccc2s1 (stereo unspecified) do in these assays?
D2 PAM-1: -11.5; D2 PAM-2: -2.0; D2 ag-1: -1.8; D2 ag-2: 0.0; D2 antag: 40.1*

What do the screens show for `CCOC(=O)N1CCC(NC(=O)CS(=O)(=O)Cc2nc(-c3cccc(OC)c3)oc2C)CC1`?
D2 PAM-1: 96.6*; D2 PAM-2: -6.4; D2 ag-1: -0.2; D2 ag-2: -0.2; D2 antag: 23.8

How did CCCOc1ccc(C(=O)Nc2ccc3oc(-c4ccc5ccccc5c4)nc3c2)cc1 do in these assays?
D2 PAM-1: -3.2; D2 ag-2: 0.4

What do the screens show for `COc1ccc(-c2cnc(C)o2)cc1S(=O)(=O)Nc1ccc(C)c(N(C)C)c1`?
D2 PAM-1: 7.9; D2 ag-2: 0.2

What do the screens show for `CC(NC(=O)c1ccc(Cl)cc1)c1nnc(SCc2ccc([N+](=O)[O-])cc2)n1C` (stereo unspecified)?
D2 PAM-1: -11.2; D2 PAM-2: -3.8; D2 ag-1: 0.7; D2 ag-2: 1.0; D2 antag: 32.3*

How did CCS(=O)(=O)N1Cc2ccccc2CC1C(=O)Nc1cccc(OC)c1 (stereo unspecified) do in these assays?
D2 PAM-1: 0.5; D2 PAM-2: -1.6; D2 ag-1: -2.1; D2 ag-2: -0.5; D2 antag: 34.4*

What do the screens show for `CCOc1ccc(C(=O)NNC(=O)CN2C(=O)NC3(CCCC3)C2=O)cc1`?
D2 PAM-1: -10.7; D2 PAM-2: 3.2; D2 ag-1: -3.9; D2 ag-2: 0.3; D2 antag: 42.1*

Results for Cc1nc2ccc(NC(=O)c3ccc4ccccc4n3)cc2s1 ?
D2 PAM-1: 31.4*; D2 PAM-2: -2.6; D2 ag-1: -1.5; D2 ag-2: -1.8; D2 antag: -3.6

How did Cc1cc(N2CCN(C)CC2)nc2ccc(NC(=S)NCCCN3CCc4ccccc4C3)cc12 do in these assays?
D2 PAM-1: -29.1; D2 PAM-2: -14.1; D2 ag-1: -3.1; D2 ag-2: 0.5; D2 antag: 34.1*

Results for Cc1ccc(C(=O)NC(=S)NNC(=O)c2ccc([N+](=O)[O-])cc2)cc1 ?
D2 PAM-1: 0.2; D2 PAM-2: -1.5; D2 ag-1: -2.3; D2 ag-2: 1.5; D2 antag: 33.2*

How did C=CCN(CC=C)C(=O)Cc1ccc(F)cc1 do in these assays?
D2 PAM-1: -4.2; D2 PAM-2: -4.1; D2 ag-1: -0.3; D2 ag-2: 0.0; D2 antag: 31.1*

What do the screens show for `COc1ccc(C2N(C(=O)N(C)C)CCN2S(=O)(=O)c2ccc(OC)cc2)cc1` (stereo unspecified)?
D2 PAM-1: 21.8; D2 PAM-2: -5.3; D2 ag-1: -2.1; D2 ag-2: -0.1; D2 antag: 37.0*

Results for Cc1ccc(CSCCNC(=O)c2ccc(C)cc2)cc1 ?
D2 PAM-1: -21.4; D2 PAM-2: -8.5; D2 ag-1: -2.3; D2 ag-2: -2.5; D2 antag: 31.9*

Source: PubChem BioAssay
